This is an account of results in PubChem BioAssay (EPA / NIEHS).

Records with an inconclusive call do not appear. Activity calls are given as the source filed them. The calls were made as follows: active = hit-call score of the fitted dose curve at least 0.9, where 1 is the maximum; inconclusive = response in the unintended direction; inactive = score below 0.9.

The nature of the experiment: Tanguay_ZF_120hpf_TRUN_legacy: (Legacy) Oregon State University Tanguay Lab 120 Hour Post-fertilization zebrafish Assay for Truncated Body (AID 2283655). As for the experimental part:
Tanguay_ZF_120hpf_legacy is a whole embryo, multiplexed endpoint assay using zebrafish larvae exposed for 120 hours post fertilization on a 96-well plate.Tanguay_ZF_120hpf_TRUN_legacy is one of one assay component(s) measured or calculated from the Tanguay_ZF_120hpf_legacy assay. It is designed to make measurements of zebrafish development as detected with brightfield microscopy of developing zebrafish embryos.Data from the assay component Tanguay_ZF_120hpf_TRUN_legacy was analyzed into 1 assay endpoints. This assay endpoint, Tanguay_ZF_120hpf_TRUN_legacy, was analyzed in the positive analysis fitting direction relative to DMSO as the negative control and baseline of activity. Using a type of morphology reporter, gain-of-signal activity can be used to understand changes in developmentals as they relate to the whole embryo. To generalize the intended target to other relatable targets, this assay endpoint is annotated to the zebrafish development intended target family, where the subfamily is embryonic morphogenesis.
Zebrafish husbandry: Tropical 5D wild-type adult zebrafish were housed in at an approximate density of 1000 per 100 gallon tank at the Sinnhuber Aquatic Research Laboratory, Oregon State University, Corvallis, OR. Each tank was kept at standard laboratory conditions of 28C on a 14-h light/10-h dark photoperiod in fish water consisting of reverse osmosis water supplemented with a commercially available salt (Instant Ocean). Spawning funnels were placed into the tanks the night prior, and embryos were collected and staged. To increase bioavailability, the chorion was enzymatically removed using pronase (63.6mg/ml, >/= 3.5U/mg, Sigma-Aldrich: P5147) at 4 hours post fertilization (hpf) using a custom automated dechorionator.Chemical exposures: Six hpf dechorionated embryos were placed 1 embryo per well in a 96-well plate prefilled with 90 ul of EM using automated embryo placement systems (AEPS). Ten microliters of each row of dilution plate 2 was added to 2 exposure plates. The final DMSO concentration used was 0.64% (vol/vol). Thirty-two embryos were also exposed to 5uM trimethyltin chloride (positive control). Plates were sealed to prevent evaporation and foil covered to reduce light exposure and kept in a 28C incubator. Embryos were statically exposed until 120 hpf. At 24 hpf, embryos were assessed for photomotor response using a custom photomotor response analysis tool (PRAT) and for developmental toxicity endpoints (MO24: mortality at 24 hpf, DP: developmental progression, SM: spontaneous movement, and NC: notochord distortion). At 120 hpf, locomotor activity was measured using Viewpoint Zebralab and assessed for 18 endpoints. Zebrafish acquisition and analysis program (ZAAP), a custom program designed to inventory, acquire, and manage zebrafish data, was used to collect developmental endpoints as either present or absent (i.e., binary responses were recorded). If mortality occurred for an embryo (at either 24 or 120 hpf), the non-mortality endpoints were not measured.
Consider `CCCCC(CC)COC(=O)CCCCCCCCC(=O)OCC(CC)CCCC` (stereo not given), for which the outcome was inactive.
Same read-out and setting: to `COc1ccc(-n2nc(C(F)F)cc2-c2ccc(S(C)=O)cc2)cc1` (stereo not given) belongs “inactive”.
Turning to `COc1cccc(-c2ccc(/C=C\CN3CCCCCC3)cc2Cl)c1`, the outcome was inactive.
Same read-out and setting: to `CCNc1ccccc1` belongs “inactive”.
The same measure, in the same setting: to `O=C(OC[C@H]1O[C@@H](OC(=O)c2cc(O)c(O)c(OC(=O)c3cc(O)c(O)c(O)c3)c2)[C@H](OC(=O)c2cc(O)c(O)c(OC(=O)c3cc(O)c(O)c(O)c3)c2)[C@@H](OC(=O)c2cc(O)c(O)c(OC(=O)c3cc(O)c(O)c(O)c3)c2)[C@@H]1OC(=O)c1cc(O)c(O)c(OC(=O)c2cc(O)c(O)c(O)c2)c1)c1cc(O)c(O)c(OC(=O)c2cc(O)c(O)c(O)c2)c1` belongs “inactive”.
Consider `Fc1ccccc1[C@@H](F)COC1CCC(Nc2ncnc3[nH]ncc23)CC1` (stereo not given in full), for which the outcome was inactive.
`CC1=CC(=O)CC(C)(C)C1`: the call was inactive.
Consider `Nc1ccc(Nc2ccccc2)cc1`, for which the AC50 was 40.8 µM (active).
As for `Oc1ccc2c(c1)-c1ccccc1C2`, the compound was classed as inactive.
For `O=C(NS(=O)(=O)/C=C/c1ccccc1)c1ccc(F)cc1Cl`, the compound was classed as inactive.
Same read-out and setting: to `Nc1nc2ncc(CNc3ccc(C(=O)N[C@@H](CCC(=O)O)C(=O)O)cc3)nc2c(=O)[nH]1` belongs “inactive”; to `COC(=O)c1c(Cl)c(Cl)c(C(=O)OC)c(Cl)c1Cl`, “inactive”.
`CC(C)CCCCCCCOC(=O)CCCCC(=O)OCCCCCCCC(C)C`: the call was inactive.
In the case of `Cc1c(-c2cccnc2)c2ccccc2n1CCCCC(=O)O`, the outcome was inactive.
Regarding `CC(C)(O)c1coc(S(=O)(=O)NC(=O)Nc2c3c(cc4c2CCC4)CCC3)c1`, the compound was called inactive.
For `C=CC(=C)CCC=C(C)C`, the result was inactive.
On to `O=C(O)c1cc(N=Nc2ccc(S(=O)(=O)Nc3ccccn3)cc2)ccc1O`, for which the outcome was inactive.
Still for that read-out and setting: to `CCn1nc(Cc2ccccc2)cc1C1CCN(C[C@H]2C[C@H](N(C)[C@@H](C(=O)O)C(C)C)C[C@@H]2c2cccc(F)c2)CC1` belongs “inactive”; to `O=C(O)CC(O)C(=O)O` (stereo not given), “inactive”.
Still for that read-out and setting: to `COCCOc1cc2cc(C(=O)NC3CCN(C(C)C)CC3)n(CC(=O)Nc3ccc(Cl)cn3)c2cn1` belongs “inactive”.
Take `C[C@](N)(Cc1ccc(O)c(O)c1)C(=O)O`: the compound was classed as inactive.
Take `Cn1cnc([N+](=O)[O-])c1Sc1ncnc2nc[nH]c12`: the compound was classed as inactive.
On the same count and under the same terms, to `COc1ccc2sc(C(=O)Nc3nnn[nH]3)c(OC(C)C)c2c1` belongs “inactive”; to `O=c1n(CC2CO2)c(=O)n(CC2CO2)c(=O)n1CC1CO1` (stereo not given), “inactive”; to `NC(=O)NO`, “inactive”.
Same read-out and setting: to `COCCOCCOCCOC` belongs “inactive”.
With `C1=CCCC=CCCC=CCC1`, the call was inactive.
`CNS(=O)(=O)c1cc(C(=O)N2CCC(CCN3C4CCC3CC(n3c(C)nc5ccccc53)C4)(c3cccc(F)c3)CC2)c(Cl)cc1F` (stereo not given): the compound was called inactive.
Still for that read-out and setting: to `Clc1nc(Cl)c(Cl)c(Cl)c1Cl` belongs “inactive”.
Turning to `CCc1cc(SCc2sc(-c3ccc(C(F)(F)F)cc3)nc2CN2CCN(c3ccc(OC)cc3)CC2)ccc1OCC(=O)O`, the outcome was inactive.
With `O=P(OC(CCl)CCl)(OC(CCl)CCl)OC(CCl)CCl`, the AC50 is 36.2 µM (active).
Regarding `O=C(O)c1cccc(Oc2ccccc2)c1`, the outcome was inactive.
The same measure, in the same setting: to `Cn1c(=O)c2c(ncn2C)n(C)c1=O` belongs “inactive”.
On to `CC(=O)OCCC(C)C`, for which the compound was classed as inactive.
As for `CC[C@H]1CC[C@H](NCc2cc3c(cc2OC)[C@H]2C[C@H]2C(=O)N3C)[C@H](c2ccccc2)N1`, the compound was classed as inactive.
As for `CC(C)CCCCCCOC(=O)c1ccc(C(=O)OCCCCCCC(C)C)c(C(=O)OCCCCCCC(C)C)c1`, the outcome was inactive.
`CCOC(=O)COc1ccc2c(c1)CC(NCC(O)c1cccc(Cl)c1)CC2` (stereo not given): the compound was classed as inactive.
For the compound `CC(C)CCO`, the result was inactive.
Turning to `CCCCC(CC)COC(=O)c1ccc(C(=O)OCC(CC)CCCC)cc1` (stereo not given), the compound was classed as inactive.
`CCCC(=O)OCC`: the result was inactive.

As usually defined, the AC50 is the concentration at which the activity in the assay is half-maximal.
